Source: PubChem BioAssay (NCI)
Values joined by “and” are separate entries in the source; they are usually repeats but may differ in a detail not shown here. Equal entries are not always repeated. About 83,000 compounds went through this panel and 20% of them were active in at least one assay; those are over-represented in the sample as a whole.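 Each cell line was grown in a 96-well plate and treated with one concentration of compound for 48 hours. Values below 10 were considered active.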 Unmarked numbers belong to inactive results. Active and inactive are the calls of the source.

test system: MDA-MB-468 breast; assay: NCI-60 one-dose screen, 48 h (100 = growth as untreated, 0 = no growth, -100 = all killed); conditions: 10 µM unless noted

| Compound | growth |
| --- | --- |
| C[C@]12CCc3c(ccc4cc(O)ccc34)[C@@H]1C[C@H](O)[C@@H]2O | 100% |
| Nc1c(C(=O)Nc2ccccn2)sc2nc3c(cc12)CCCCCC3 | 8.53% (active) |
| O=[N+]([O-])c1ccc(NC2CCCCC2)nc1 | 110% and 99.8% |
| CNC(=O)c1cc(Oc2ccc(NC(=O)c3nc(S(C)(=O)=O)sc3-c3ccc(F)cc3)cc2)ccn1 | -4.37% (active) |
| Cc1nc(N)nc(SCc2ccccc2)c1Br | 69% |
| Nc1nc(N)c2c(ccc3c2ccn3Cc2cccc([N+](=O)[O-])c2)n1 | -84.7% (active) |
| CC1(C)NCCC[C@]2(C)[C@H]3C=CC4=C5C[C@](C)(CO)CC[C@]5(C)CC[C@@]4(C)[C@]3(C)CC[C@@H]12 | -79.5% [100 µM] (active) |
| COC(=O)[C@@H](NC(=O)NC(=O)NC(=O)CI)C(C)C | 71.6% |
| C=C1C(=O)O[C@H]2[C@H]1CC/C(Cn1cc(CNCCc3c[nH]c4ccc(Cl)cc34)nn1)=C\CC[C@@]1(C)O[C@@H]21 | 19.6% |
| COc1ccc(-c2nn(-c3cccc(NC(=O)Nc4ccc(Cl)c(C(F)(F)F)c4)c3)cc2-c2ccncc2)cc1Cl | 23.1% |
| CCCCN1CCCn2c1nc1c2c(=O)n(CCC)c(=O)n1CCC | 101% |
| NC(=N\N=C/Cc1ccccc1)/C(N)=N\N=C\Cc1ccccc1 | 112% |
| COc1cc(/C=C2\C(=O)N(CCCCn3c4ccccc4c(=O)c4ccccc43)c3ccccc32)cc(OC)c1O | 46.2% |
| O=C(Nc1ccc(-n2ccc3c(NC(=O)c4ccccc4)nccc32)cc1)c1ccc(Cl)c(C(F)(F)F)c1 | -9.71% (active) |
| C[N+]1(CCC[N+]2(C)C[C@@H]3[C@H](C2)[C@@H]2C=C[C@H]3C2)CCOCC1 (some centres undefined) | 108% |
| CCOC(=O)/C=C/C(=O)[C@H](CC(C)C)NC(=O)[C@H](Cc1ccccc1)NC(=O)OCc1ccccc1 | -21.5% (active) |
| Oc1ccccc1-c1nnc(SCc2ccc(O)c3ncccc23)n1-c1ccccc1 | 0.833% (active) |
| CCCC[N+](CCCC)=c1ccc2nc3c(C)cc(N(CC)CC)cc3sc-2c1 | -45.9% (active) |
| CCCNc1nc(N(C)O)nc(N(C)O)n1 | 21.5% |
| O=c1cc(-c2cccnc2)oc2c1ccc1ccccc12 | 65% |

| Compound | growth |
| --- | --- |
| C=C(C)[C@H]1CC/C(C)=C/CC[C@]2(C)O[C@H]2CC/C(COC(=O)[C@@H](OC(C)=O)[C@H](NC(=O)c2ccccc2)c2ccccc2)=C\[C@@H]1O | 84.4% |
| Cc1ccc(-c2nc3nc(-c4ccccc4)nc(N4CCN(S(=O)(=O)c5ccccc5)CC4)c3o2)cc1 | 101% |
| CNS(=O)(=O)c1ccc(Cl)c(Cl)c1 | 101% |
| Cc1ncc(CO)c(C(=O)O)c1O | 108% |
| NC(=O)c1cccc(-c2ccccc2N2CCCCC2)c1 | 94.2% |
| CC(C)n1c2ccc(Br)cc2c2c3c(c4c5ccccc5ccc4c21)C(=O)NC3=O | 93.5% |
| COC(=O)[C@]12CC[C@@H](C)[C@H](C)[C@@H]1C1=CC[C@@H]3[C@@]4(C)CC(=O)[C@H](OC(=O)c5ccco5)[C@@]5(C)COC(=C45)C[C@@]3(C)[C@]1(C)CC2 | 8.15% (active) |
| COc1ccc(/C(=C\c2ccccc2)C(=O)O)cc1OC | 93.2% |
| O=c1oc2ccc(Br)cc2c(=O)n1-c1ccc(I)cc1F | -0.692% (active) |
| COc1ccc(C[n+]2c3ccccc3n3c4ccc(N)cc4ccc32)c(OC)c1OC | -22.5% (active) |
| COC(=O)Cc1nc(C#N)c(N(C)C)o1 | 97.8% |
| C[C@@H](N)c1ccc(C(=O)Nc2ccnc3[nH]ccc23)cc1 | 49.2% |
| COc1ccc(-c2nc(-c3nc4ccc(OC)cc4[nH]3)cc3c2[nH]c2ccccc23)cc1 | 59.6% |
| C[C@]12CC[C@@H]3c4ccc(O)cc4CC[C@H]3[C@@H]1CC[C@@H]2NS(=O)(=O)c1cccc(Br)c1 | 53.8% |
| O=C(/C=C/c1ccco1)Nc1ncc(Cc2cc(Cl)ccc2Cl)s1 | 14.6% |
| C[C@]12C[C@@H](c3ccoc3)OC(=O)[C@@H]1CC[C@]1(C)[C@@H]2CC[C@@H](O)[C@]1(C)O | 88.3% |
| CC1CN(C2CCCCC2)C(=O)NC1=O (centres undefined) | 108% |
| O=C(/C=C/c1cn(-c2ccccc2)nc1-c1ccc(Cl)cc1)c1cc2ccccc2oc1=O | 64.6% |
| COC(=O)c1c2c(c(C)[n+]([O-])c1C)C(=O)C(NCc1ccccc1)=CC2=O | -31.8% (active) |
